# Experimental data: PubChem BioAssay (NCATS)
# A number with no mark means an inactive call. Results filed as inconclusive are left out. Where a call stands in place of a potency, no number is given. Calls of active or inactive are those of the source. Unless noted, calls come from the whole dose curve; as a rule, active = well fitted curve in the direction sought with a large enough effect; inconclusive = small, poorly fitted or top-dose-only effect, or another doubt; inactive = no such curve, though single readings can be large; an effect the other way counts as inactive or inconclusive.
# Assays:
# [1] = Cell Viability - MRC5 (AID 434; calls by dose curve;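 note: potency is the fitted concentration of half-maximal effect; cells exposed to compound for 40 hours at 37 °C; potency reflects cytotoxicity seen as loss of intracellular ATP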); settings: MRC5 lung fibroblast viability, qHTS
# Procedure, shortened: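 ATP luminescence read-out (CellTiter-Glo, 20 min RT) after 40 hr, 37 °C compound exposure of 1500 MRC5 cells/well. Data normalized to DMSO (basal) and 100 uM tamoxifen (100% inhibition); AC50 from standard Hill equation.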
# [2] = Cell Viability - LYMP2-001 (AID 921); settings: LYMP2-001 lymphoblastoid cell viability; series mostly up to 92.2 µM; note: nearly all actives have a fitted effect of over 70% in size; note: potency is the fitted concentration of half-maximal effect
# Procedure, shortened: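 qHTS, 1536-well; lymphoblastoid cells, 24 hr compound, 37 C; ATP by CellTiter-Glo, 30 min RT; luminescence; Hill-fit AC50.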
# [3] = MultiTox-Fluor Cytotoxicity Assay - LYMP1-001 - Live Cells (AID 947); settings: LYMP1-001 lymphoblastoid cells, live-cell protease fluorescence viability; series mostly up to 92.2 µM
# [4] = MultiTox-Fluor Cytotoxicity Assay - LYMP1-003 - Dead Cells (AID 961); settings: LYMP1-003 lymphoblastoid cells, dead-cell protease fluorescence; series mostly up to 92.2 µM; note: nearly all actives have a fitted effect of over 70% in size
# Procedure, shortened: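 Human lymphoblastoid LYMP1-003 cells (2500/well) were treated with compounds for 16 hr at 37 C in complete medium. Dead-cell protease release was read by bis-AAF-R110 fluorescence (Ex/Em 485/520). AC50 came from Hill fits, normalized to DMSO and 15 uM tetraoctylammonium bromide.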
# [5] = Cell Viability - LYMP1-003 - Assay at 40 hr (AID 964); settings: LYMP1-003 lymphoblastoid viability; series mostly up to 92.2 µM; note: nearly all actives have a fitted effect of over 60% in size; note: potency is the fitted concentration of half-maximal effect
# Procedure, shortened: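 LYMP1-003 lymphoblastoid cells, 2500/well; 5 hr preincubation, 40 hr compound exposure, 37 C; CellTiter-Glo 30 min RT; luminescence; Hill-fit AC50. Positive control tetraoctylammonium bromide.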
# [6] = Cell Viability - LYMP2-011 (AID 969); settings: LYMP2-011 lymphoblastoid cells viability; series mostly up to 92.2 µM;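 note: cells exposed to compound for 24 hours; nearly all actives have a fitted effect of over 60% in size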
# Procedure, shortened: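 Luminescent ATP read-out (CellTiter-Glo, 30 min RT) after 24 hr compound exposure at 37 C in human lymphoblastoid cells, 2500 cells/well. Decreasing ATP indicates cytotoxicity; AC50 from standard Hill fit.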
# [7] = Cell Viability - LYMP2-021 (AID 974); settings: LYMP2-021 lymphoblastoid cells viability; series mostly up to 92.2 µM;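 note: compound exposure lasts 24 hours at 37 °C; nearly all actives have a fitted effect of over 55% in size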; note: potency is the fitted concentration of half-maximal effect
# Procedure, shortened: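 ATP luminescence (CellTiter-Glo, 30 min RT) after 24 h compound exposure at 37 C; 2500 human lymphoblastoid cells/well, 5 h settle beforehand. Cytotoxicity = concentration-dependent ATP drop, AC50 by Hill fit.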
# [8] = Cell Viability - LYMP2-002 (AID 977); settings: LYMP2-002 lymphoblastoid cell viability, qHTS; series mostly up to 92.2 µM
# Procedure, shortened: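 Human lymphoblastoid cells, 2500/well, complete medium; 5 h 37 C settle; compound 24 h 37 C; CellTiter-Glo, 30 min RT; luminescence. Decrease in ATP = cytotoxicity; AC50 via Hill equation.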
# [9] = Cell Viability - LYMP2-022 (AID 987); settings: LYMP2-022 lymphoblastoid cell viability; series mostly up to 92.2 µM; note: nearly all actives have a fitted effect of over 55% in size; note: potency is the fitted concentration of half-maximal effect
# Procedure, shortened: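 Luminescent ATP read-out (CellTiter-Glo, 30 min, RT) after 24 hr, 37 C compound exposure of 2500 human lymphoblastoid cells/well in complete medium. Cytotoxicity taken as concentration-dependent ATP loss; AC50 from standard Hill equation.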
# [10] = target: Vitamin D3 receptor (Homo sapiens) (UniProt P11473); assay: qHTS assay for small molecule antagonists of vitamin D receptor signaling (AID 588541; calls by dose curve;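 note: receptor activated by calcitriol during compound treatment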); settings: HEK293T VDR-UAS-bla, beta-lactamase ratio, antagonist mode; series mostly up to 76.7 µM
# Procedure, shortened: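 VDR-UAS-bla HEK293T cells in 2% charcoal-stripped FBS were stimulated with 1-alpha,25-dihydroxyvitamin D3 (3 nM final) plus compound for 16 h at 37 C. The beta-lactamase CCF4 readout was normalized to 50 nM agonist and DMSO, and Hill fits gave IC50.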
# [11] = target: Vitamin D3 receptor (Homo sapiens) (UniProt P11473); assay: qHTS assay for small molecule agonists of vitamin D receptor signaling (AID 588543; calls by dose curve); settings: HEK293T VDR-UAS-bla, beta-lactamase ratio, 16 h; series mostly up to 76.8 µM
# Procedure, shortened: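 qHTS in agonist mode: compound titrations stimulate a VDR-driven β-lactamase reporter in HEK293T cells over 16 h at 37 °C. Response normalized to 50 nM 1α,25-dihydroxyvitamin D3 = 100%, DMSO = 0%; Hill fitting gives EC50 and maximal response.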
# [12] = target: Thyroid hormone receptor beta (Homo sapiens) (UniProt P10828); assay: qHTS assay for small molecule antagonists of thyroid hormone receptor beta signaling (AID 588547; active = well fitted inhibition curve with a large enough effect in the signal ratio, with a control signal flat, not every such curve was filed as active; the % refers to the signal ratio;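 note: cells stimulated with 0.4 nM T3 agonist during compound exposure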); settings: TR-UAS-bla HEK293, beta-lactamase ratio, antagonist mode, 18 h
# Procedure, shortened: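 TR-UAS-bla GripTite HEK293 cells in 2% charcoal/dextran FBS medium; compounds 0.59 nM to 92 uM with T3 at 0.4nM final, 18 h at 37 C. Beta-lactamase read by CCF4 fluorescence (460/530 nm); Hill fits gave IC50 and efficacy.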
# [13] = qHTS assay for small molecule antagonists of the retinoid-related orphan receptor gamma (ROR-gamma) signaling pathway - cell viability counter screen (AID 720652; active = well fitted curve in the direction sought with a large enough effect in the repeat runs; an effect the other way counts as inactive or inconclusive;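 note: CHO reporter cells with doxycycline-induced ROR-gamma expression; compound exposure lasted 16 hr before ATP read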); settings: RORgamma reporter cell line viability counter screen; series mostly up to 92.2 µM
# Procedure, shortened: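 CHO RORE-LUC/TET-ROR line, 1,000 cells/well, 37 C 5% CO2 5 hr; cpd or DMSO + doxycycline induction, 16 hr. CellTiter-Glo, 30 min RT, luminescence = ATP content.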
# [14] = qHTS assay for small molecule activators of the human pregnane X receptor (PXR) signaling pathway (AID 720659; call rule not given here); settings: DPX-2 HepG2 CYP3A4-luciferase, 24 h; series mostly up to 92.3 µM
# [15] = target: Mitogen-activated protein kinase 10 (Mus musculus) (UniProt Q61831); assay: JNK3 AlphaScreen Assay (AID 530; active = well fitted curve in either direction with a large enough effect, not every such curve was filed as active;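 note: kinase came from lysate of stimulated human HepG2 cells; signal reports phosphorylation of biotinylated GST-cJun 1-79 at Ser73 with 10 µM ATP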); settings: JNK3 lysate, c-Jun phosphorylation; series mostly up to 57.1 µM
# Procedure, shortened: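 HepG2 lysate (IL-1b/TNFa pre-activated) + biotin-GST-cJun 1-79 + anti-pSer73 cJun; cpd titration, 15 min RT; ATP 10 uM start; Tris pH 7.6, MgCl2, DTT, vanadate; beads in EDTA buffer; AlphaScreen.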
# [16] = MultiTox-Fluor Cytotoxicity Assay - LYMP1-003 - Live Cells (AID 962); settings: LYMP1-003 lymphoblastoid cells, MultiTox-Fluor live-cell protease fluorescence; series mostly up to 92.2 µM;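 note: cells exposed to compound for 16 hours at 37 °C; cytotoxic hits lower the live-cell protease signal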
# Procedure, shortened: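 Readout: live-cell fluorescence (Ex/Em=405/510) from GF-AFC cleavage after 60 min MultiTox-Fluor reagent at room temperature. Lymphoblastoid LYMP1-003 cells, 16 hr compound treatment, 37 C. Concentration-response fitted to standard Hill equation for AC50.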
# [17] = Cell Viability - LYMP2-015 (AID 971); settings: LYMP2-015 lymphoblastoid cell viability; series mostly up to 92.2 µM; note: nearly all actives have a fitted effect of over 55% in size
# Procedure, shortened: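 qHTS cytotoxicity: 2500 cells/well, 5 hr 37 C, compound 24 hr 37 C, CellTiter-Glo 30 min RT, luminescence. Loss of ATP = toxicity; AC50 via standard Hill fit.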
# [18] = Cell Viability - LYMP2-010 (AID 981); settings: LYMP2-010 lymphoblastoid cell viability, qHTS; series mostly up to 92.2 µM;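 note: cells exposed to compound for 24 hours at 37 °C; nearly all actives have a fitted effect of over 55% in size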; note: potency is the fitted concentration of half-maximal effect
# Procedure, shortened: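 qHTS cytotoxicity, 1536-well: 2500 cells/well, 5 hr settle, 24 hr compound at 37 C, CellTiter-Glo 30 min RT, luminescence read. Decrease in ATP = toxicity; AC50 via standard Hill equation. Positive control tetraoctylammonium bromide.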
# [19] = Cell Viability - LYMP2-018 (AID 985); settings: LYMP2-018 lymphoblastoid cells, viability (qHTS); series mostly up to 92.2 µM; note: nearly all actives have a fitted effect of over 50% in size; note: potency is the fitted concentration of half-maximal effect
# Procedure, shortened: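 2500 cells/well; 5 hr 37 C; cmpd 24 hr 37 C, complete medium; CellTiter-Glo 30 min RT; luminescence. Tetraoctylammonium bromide positive control. AC50 via Hill fit.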
# [20] = Cell Viability - LYMP2-013 (AID 970); settings: LYMP2-013 lymphoblastoid cells viability; series mostly up to 92.2 µM; note: nearly all actives have a fitted effect of over 55% in size; note: potency is the fitted concentration of half-maximal effect
# Procedure, shortened: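 CellTiter-Glo luminescence (cellular ATP) read after 30 min at RT. Cells: human lymphoblastoid line, 2500/well, 24 hr compound exposure at 37 C. Tetraoctylammonium bromide positive control; AC50 via standard Hill fit of qHTS titrations.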
# Chain of Thyroid hormone receptor beta (Homo sapiens) (P10828 whole entry, looked up): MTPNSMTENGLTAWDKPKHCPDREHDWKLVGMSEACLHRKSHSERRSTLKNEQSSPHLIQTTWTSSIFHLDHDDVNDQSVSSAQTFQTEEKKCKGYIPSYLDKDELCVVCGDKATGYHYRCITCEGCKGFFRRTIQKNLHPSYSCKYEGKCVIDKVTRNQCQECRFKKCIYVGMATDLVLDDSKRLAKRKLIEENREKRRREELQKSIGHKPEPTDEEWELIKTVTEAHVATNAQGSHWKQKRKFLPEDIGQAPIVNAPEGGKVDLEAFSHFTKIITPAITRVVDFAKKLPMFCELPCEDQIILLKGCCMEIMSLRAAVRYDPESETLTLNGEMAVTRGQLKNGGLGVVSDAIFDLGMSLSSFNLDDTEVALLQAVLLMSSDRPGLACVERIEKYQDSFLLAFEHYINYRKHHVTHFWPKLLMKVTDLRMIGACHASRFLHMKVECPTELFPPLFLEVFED
# Chain of Vitamin D3 receptor (Homo sapiens) (P11473 whole entry, looked up): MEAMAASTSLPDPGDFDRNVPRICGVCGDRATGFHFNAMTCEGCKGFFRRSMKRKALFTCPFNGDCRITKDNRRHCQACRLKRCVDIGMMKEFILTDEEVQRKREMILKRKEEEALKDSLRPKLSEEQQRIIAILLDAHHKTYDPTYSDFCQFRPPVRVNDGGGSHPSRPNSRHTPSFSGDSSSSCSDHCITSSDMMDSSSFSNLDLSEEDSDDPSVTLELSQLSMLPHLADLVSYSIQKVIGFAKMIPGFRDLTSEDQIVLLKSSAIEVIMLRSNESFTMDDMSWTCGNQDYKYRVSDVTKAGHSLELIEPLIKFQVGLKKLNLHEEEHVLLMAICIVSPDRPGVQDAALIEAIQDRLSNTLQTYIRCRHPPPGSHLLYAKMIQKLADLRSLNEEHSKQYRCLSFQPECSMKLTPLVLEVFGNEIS
SMILES,Potency [1],Potency [2],outcome [3],Potency [4],Potency [5],Potency [6],Potency [7],Potency [8],Potency [9],outcome [10],outcome [11],activity change % (negative = inhibition) [12],Potency [13],outcome [14],Potency [15],outcome [16],Potency [17],Potency [18],Potency [19],Potency [20]
ClCC(Cl)Cl,> 92 µM,inactive,inactive,inactive,inactive,inactive,inactive,inactive,inactive,inactive,inactive,8.38%,inactive,inactive,–,–,–,–,–,–
C[N+](=O)[O-],–,inactive,inactive,–,–,–,inactive,inactive,inactive,inactive,inactive,-5.27%,inactive,–,inactive,inactive,inactive,inactive,inactive,–
O=[N+]([O-])c1ccccc1CCl,> 92 µM,–,inactive,inactive,inactive,–,–,inactive,–,inactive,inactive,8.81%,–,inactive,–,inactive,–,–,–,–
ClCc1ccccn1,> 92 µM,inactive,inactive,inactive,inactive,inactive,inactive,–,inactive,inactive,inactive,-1.68%,inactive,inactive,–,inactive,inactive,inactive,inactive,inactive
CN(C)c1ccc(N)cc1,–,50.1 µM (active),–,–,39.8 µM (active),–,63.1 µM (active),–,50.1 µM (active),inactive,inactive,8.59%,–,–,–,–,–,50.1 µM (active),63.1 µM (active),79.4 µM (active)
Nc1cc(Cl)ccc1Cl,> 92 µM,inactive,–,–,inactive,inactive,inactive,inactive,inactive,–,–,16.8%,inactive,inactive,inactive,inactive,inactive,–,inactive,inactive
ClC(Br)Br,> 92 µM,inactive,inactive,–,inactive,–,inactive,inactive,inactive,–,–,–,inactive,inactive,inactive,inactive,inactive,inactive,–,inactive
C=C(C)CCl,> 92 µM,inactive,–,inactive,inactive,inactive,inactive,inactive,–,inactive,inactive,-0.864%,inactive,inactive,inactive,inactive,inactive,inactive,inactive,inactive
NC1CCC(CC2CCC(N)CC2)CC1 (centres undefined),> 92 µM,–,inactive,inactive,inactive,inactive,inactive,inactive,inactive,–,–,7.19%,inactive,inactive,inactive,inactive,inactive,inactive,inactive,–
